Many of the other results were omitted from the sample, so hits are more common in it than they were.
HT1080NT lethal – kills 2HG-producing HT-1080-NT fibrosarcoma cells; HT-1080-NT fibrosarcoma viability, CellTiter-Glo ATP luminescence, 48 h; Potency, µM (series often up to 46.1 µM), usual class: cytotoxic; 360,000 compounds, 1.6% hits; AID 686970;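 note: NT is the 2HG producing partner of a matched IDH1 knockdown line; nearly all actives have a fitted effect of over 55% in size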
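750 cells/well, RPMI + 5% FBS; 2 h settle, compound pin-transfer, 48 h at 37 degrees C. CellTiter-Glo 10 min RT, luminescence. Normalized to DMSO and media-only wells.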
IL-1B inflam inh – inhibitors of inflammasome signaling (IL-1 beta secretion); activity change, % at 57.5 µM; 360,000 compounds, 4.7% hits; THP-1 LPS/ATP IL-1B secretion, AlphaLISA, 16 h; stronger effect = lower value; in the data active = activity change below about -50%; inconclusive = mostly about -30% to -49%
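THP-1 cells pretreated 1 hr with compounds (up to 57.5 uM final), then stimulated with LPS (250 ng/mL final) plus ATP (1.25 mM final); secreted IL-1B measured by AlphaLISA after 16 hr, decreased signal indicating inhibition.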
12-LOX inh – ALOX12 (human) lipoxygenase inhibition. Potency, µM (doses to about 108 µM), hits mostly inhibitors. purified 12hLO, xylenol orange hydroperoxide absorbance. AID 1671190. P18054. 580,000 compounds, 1.1% hits
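Hydroperoxide product was detected by ferrous iron/xylenol orange as the 573 to 405 nm absorbance ratio. Arachidonic acid at 40 uM (final) was turned over for 30 min at room temperature by 150 nM human 12hLO, pH 7.0 Hepes buffer, after 15 min compound preincubation.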
TDP1 cell noCPT – qHTS for Inhibitors of human tyrosyl-DNA phosphodiesterase 1 (TDP1): qHTS in cells in absence of CPT; DT40 Tdp1-/- hTDP1 cells, no CPT, ATP luminescence, 48 h; Potency, µM (highest dose often 46.2 µM), actives largely listed as inhibitors; 420,000 compounds, 15% hits; AID 686978, 2013; note: nearly all actives have a fitted effect of over 55% in size
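Camptothecin absent (DMSO only). Human TDP1-complemented DT40 knockout cells, 400 cells/well, 37 °C for minimum 48 hr; ATP measured via CellTiter-Glo, 30 min dark incubation, luminescence.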
HT1080 IDH1KD tx – kills HT-1080 cells with IDH1 knockdown; HT-1080 IDH1 knockdown viability, ATP luminescence, 48 h; Potency, µM (series often up to 46.1 µM), most hits filed as cytotoxic; 360,000 compounds, 2% hits
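IDH1KD HT-1080 cells, 750/well, RPMI + 5% FBS; compound pinned after 2 h settling; 48 h, 37 °C; CellTiter-Glo luminescence; % activity normalised to DMSO and no-cell wells; curves fitted, classed by r2 and efficacy.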
DT40 TDP1 CPT – DT40-hTDP1 cell growth loss with CPT. chicken DT40 Tdp1-/-;hTDP1 cells + 20 nM CPT, ATP luminescence, 48 h. Potency, µM (series often up to 46.2 µM), most hits filed as inhibitors. 420,000 compounds, 12% hits; note: nearly all actives have a fitted effect of over 55% in size
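Chicken DT40 Tdp1-/- cells complemented with human TDP1, 400 cells/well, exposed to compounds plus 20 nM camptothecin for at least 48 h at 37 C; viability read as ATP content by CellTiter-Glo luminescence.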
Hits are given with their value; - = inactive; ? = inconclusive; . = no result shown; ! = not confirmed by another sample. Unless noted, calls come from the whole dose curve; as a rule, active = well fitted curve in the direction sought with a large enough effect; inconclusive = small, poorly fitted or top-dose-only effect, or another doubt; inactive = no such curve, though single readings can be large; an effect the other way counts as inactive or inconclusive.

SMILES | HT1080NT lethal | IL-1B inflam inh | 12-LOX inh | TDP1 cell noCPT | HT1080 IDH1KD tx | DT40 TDP1 CPT
Cc1cc(C)c2c(c1)[C@]1(C(=O)N2)N2CCC[C@H]2[C@@H](C(=O)c2ccc(F)cc2)[C@]12C(=O)Nc1ccccc12 | . | . | - | . | . | .
CCCCc1oc2ccc(NS(C)(=O)=O)cc2c1C(=O)c1ccc(OCCCN(CCCC)CCCC)cc1 | . | . | 40µM! | 6µM | . | 4.7µM
CCOc1cc(NC(=O)C2CCCCC2)c(OCC)cc1NC(=O)c1ccccn1 | - | - | - | 1.64µM | - | 3.66µM
COc1cc(OC)cc(C(=O)N[C@@H]2CN(c3ncccn3)C[C@H]2CO)c1 | . | . | - | . | . | .
CNC(=O)C1CC(=O)N(CCc2ccc(OC)c(OC)c2)C(=Nc2ccc(F)cc2)S1 (stereo not drawn) | - | -77 | - | ? | - | -
O=C1OCC2(CCN(Cc3ccc4c(c3)CCO4)C2)N1Cc1ccccc1 (stereo not drawn) | . | . | 56.2µM | . | . | .
COc1ccc(/C=C/c2c([N+](=O)[O-])c(=O)n(C)c(=O)n2C)c(OC)c1OC | - | -58 | ? | ? | - | -
CCOC(=O)c1cc(OCC(=O)NC(C)C(C)C)cc(C(=O)OCC)c1 (stereo not drawn) | - | - | - | - | - | -
O=C(c1nn(Cc2ccccc2)c(=O)c2ccccc12)N1CCCC1c1ccc2c(c1)OCCCO2 (stereo not drawn) | . | . | - | . | . | .
O=C(Nc1ccc(N2CCN(c3ccc(C(F)(F)F)cn3)CC2)nc1)c1cccs1 | - | - | - | - | - | -
O=C(Nc1nnc(-c2ccc(F)cc2)o1)c1cc(Cl)sc1Cl | - | - | - | 21µM | - | 26µM
CCOc1ccc(NC(=O)CSc2nccc(-c3cccc(OC(F)F)c3)n2)cc1 | . | . | - | . | . | .
CCc1ccc(CN(Cc2cn[nH]c2-c2ccc(OC)cc2)C(=O)Nc2ccc(C)c(F)c2)cc1 | . | . | - | 18.4µM | . | 20.6µM

Source: PubChem BioAssay (National Center for Advancing Translational Sciences (NCATS))
